± gives the standard deviation of the averaged measurements.
How the values were obtained:
DLD1 [1] = assay: cell viability (CellTiter-Glo) relative to plate median (fraction of plate median); higher = more viable cells; settings: 5 µM; treatment time 24 h; reporter: 7TFP
Summary of the method: (§1)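 Colorectal cancer cell lines stably carrying lentiviral TCF/Wnt firefly luciferase reporters (7TFP or TCF4/Wnt) were plated in 384-well plates and, 24 h later, given library compounds at a final 5 µM for 24 h. Firefly luciferase or CellTiterGlo luminescence was read on parallel plates with a Tecan F500 reader. Each well's signal was normalised to the plate median in webcellHTS2 (additive, without log transformation). Values are the mean of two independent replicates.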

HCT116 = assay: as above; settings: 5 µM; treatment time 24 h; reporter: TCF4/Wnt
Summary of the method: as §1

SW480 [2] = assay: as above; settings: 5 µM; treatment time 24 h; reporter: 7TFP
Summary of the method: as §1

DLD1 [3] = assay: TCF/Wnt firefly luciferase reporter signal relative to plate median (fraction of plate median); higher = higher Wnt reporter signal; settings: 5 µM; treatment time 24 h; reporter: 7TFP
Summary of the method: as §1

SW480 [4] = assay: as above; settings: 5 µM; treatment time 24 h; reporter: 7TFP
Summary of the method: as §1

O=C(O)CCCCCCCC(=O)O
cell viability (DLD1 [1]): 1.01 ± 0.014 | cell viability (HCT116): 1.11 ± 0.11 | cell viability (SW480 [2]): 1.09 ± 0.021 | TCF/Wnt firefly luciferase reporter signal (DLD1 [3]): 1.16 ± 0.13 | TCF/Wnt firefly luciferase reporter signal (SW480 [4]): 1.01 ± 0.084

CC[N+](C)(C)c1cccc(O)c1
cell viability (DLD1 [1]): 0.956 ± 0.091 | cell viability (HCT116): 0.984 ± 0.013 | cell viability (SW480 [2]): 0.908 ± 0.041 | TCF/Wnt firefly luciferase reporter signal (DLD1 [3]): 0.92 ± 0.14 | TCF/Wnt firefly luciferase reporter signal (SW480 [4]): 0.915 ± 0.044

O=c1[nH]cnc2c1ncn2[C@@H]1O[C@H](CO)[C@@H](O)[C@H]1O [Inosin]
cell viability (DLD1 [1]): 0.943 ± 0.12 | cell viability (HCT116): 0.91 ± 0.15 | cell viability (SW480 [2]): 0.971 ± 0.013 | TCF/Wnt firefly luciferase reporter signal (DLD1 [3]): 0.67 ± 0.24 | TCF/Wnt firefly luciferase reporter signal (SW480 [4]): 0.999 ± 0.13

N[C@H]1Cc2ccc(cc2)C(=O)[C@@H]2C[C@@H](O)CN2C1=O [cyclo(4-hydroxyprolyl-phenylalanyl)]
cell viability (DLD1 [1]): 0.951 ± 0.023 | cell viability (HCT116): 0.907 ± 0.16 | cell viability (SW480 [2]): 0.956 ± 0.016 | TCF/Wnt firefly luciferase reporter signal (DLD1 [3]): 0.915 ± 0.18 | TCF/Wnt firefly luciferase reporter signal (SW480 [4]): 1.03 ± 0.028

C[C@H]1C[C@H]2[C@@H]3CCC4=CC(=O)C=C[C@]4(C)[C@@]3(F)[C@@H](O)C[C@]2(C)[C@@]1(O)C(=O)CO
cell viability (DLD1 [1]): 0.973 ± 0.0099 | cell viability (HCT116): 1.03 ± 0.086 | cell viability (SW480 [2]): 1.01 ± 0.016 | TCF/Wnt firefly luciferase reporter signal (DLD1 [3]): 0.938 ± 0.027 | TCF/Wnt firefly luciferase reporter signal (SW480 [4]): 0.953 ± 0.0028

CCC1(C)OC(=O)N(C)C1=O (stereo not given)
cell viability (DLD1 [1]): 1.04 ± 0.014 | cell viability (HCT116): 0.873 ± 0.078 | cell viability (SW480 [2]): 0.908 ± 0.0028 | TCF/Wnt firefly luciferase reporter signal (DLD1 [3]): 0.965 ± 0.0085 | TCF/Wnt firefly luciferase reporter signal (SW480 [4]): 0.956 ± 0.076

CCOc1ccc(C(=O)c2cc(O)c(OC)c(OC)c2O)cc1
cell viability (DLD1 [1]): 0.982 ± 0.054 | cell viability (HCT116): 0.925 ± 0.11 | cell viability (SW480 [2]): 0.9935 ± 0.0021 | TCF/Wnt firefly luciferase reporter signal (DLD1 [3]): 1.09 | TCF/Wnt firefly luciferase reporter signal (SW480 [4]): 0.948 ± 0.062

C[C@H]1CCC/C=C/C(=O)c2c(O)cc(O)cc2CC(=O)O1 [Dehydro-Curvularin]
cell viability (DLD1 [1]): 0.9905 ± 0.005 | cell viability (HCT116): 1.08 ± 0.014 | cell viability (SW480 [2]): 1.02 ± 0.03 | TCF/Wnt firefly luciferase reporter signal (DLD1 [3]): 1.095 ± 0.0071 | TCF/Wnt firefly luciferase reporter signal (SW480 [4]): 1 ± 0.07

CC(Cc1cccc(C(F)(F)F)c1)NCCOC(=O)c1ccccc1 (stereo not given)
cell viability (DLD1 [1]): 0.984 ± 0.023 | cell viability (HCT116): 0.993 ± 0.011 | cell viability (SW480 [2]): 0.955 ± 0.032 | TCF/Wnt firefly luciferase reporter signal (DLD1 [3]): 1.22 ± 0.057 | TCF/Wnt firefly luciferase reporter signal (SW480 [4]): 1.14 ± 0.021

O=C(O)c1cc2cc(F)ccc2[nH]1
cell viability (DLD1 [1]): 1.02 ± 0.053 | cell viability (HCT116): 1.115 ± 0.0071 | cell viability (SW480 [2]): 1.07 ± 0.085 | TCF/Wnt firefly luciferase reporter signal (DLD1 [3]): 0.963 ± 0.0057 | TCF/Wnt firefly luciferase reporter signal (SW480 [4]): 1.08 ± 0.085

CC(=O)Oc1ccccc1C(=O)O
cell viability (DLD1 [1]): 1.01 ± 0.035 | cell viability (HCT116): 1.02 ± 0.031 | cell viability (SW480 [2]): 1.025 ± 0.0071 | TCF/Wnt firefly luciferase reporter signal (DLD1 [3]): 1.05 ± 0.014 | TCF/Wnt firefly luciferase reporter signal (SW480 [4]): 0.97 ± 0.14

CC(C)/C(O)=C1/C(=O)O[C@@H](c2ccoc2)[C@]2(C)C(O)[C@@H](O)[C@@]34OC5(C)OC67CC(C)(C(O)[C@]6(O)[C@@H](O)[C@]3(O5)C12)[C@H](CC(=O)O)[C@]74C (stereo not given in full)
cell viability (DLD1 [1]): 0.869 ± 0.11 | cell viability (HCT116): 0.985 ± 0.05 | cell viability (SW480 [2]): 1 ± 0.026 | TCF/Wnt firefly luciferase reporter signal (DLD1 [3]): 1.04 ± 0.028 | TCF/Wnt firefly luciferase reporter signal (SW480 [4]): 1.02 ± 0.042

O=C1C=C2CC3(O)COc4c(ccc(O)c4O)C3=C2C=C1O (stereo not given)
cell viability (DLD1 [1]): 0.988 ± 0.073 | cell viability (HCT116): 1.04 ± 0.065 | cell viability (SW480 [2]): 1.06 ± 0.13 | TCF/Wnt firefly luciferase reporter signal (DLD1 [3]): 0.943 ± 0.081 | TCF/Wnt firefly luciferase reporter signal (SW480 [4]): 1.05

CN1CC(=O)NC1=N
cell viability (DLD1 [1]): 1.02 ± 0.04 | cell viability (HCT116): 0.943 ± 0.021 | cell viability (SW480 [2]): 1.02 ± 0.021 | TCF/Wnt firefly luciferase reporter signal (DLD1 [3]): 0.979 ± 0.059 | TCF/Wnt firefly luciferase reporter signal (SW480 [4]): 0.935 ± 0.13

C[N+](C)(C)CC(O)CC(=O)[O-] (stereo not given)
cell viability (DLD1 [1]): 0.976 ± 0.03 | cell viability (HCT116): 1.07 ± 0.14 | cell viability (SW480 [2]): 0.9395 ± 0.00071 | TCF/Wnt firefly luciferase reporter signal (DLD1 [3]): 1.14 ± 0.014 | TCF/Wnt firefly luciferase reporter signal (SW480 [4]): 0.902 ± 0.1

OC[C@H]1O[C@@](CO)(O[C@H]2O[C@H](CO)[C@@H](O)[C@H](O)[C@H]2O)[C@@H](O[C@H]2O[C@H](CO)[C@@H](O)[C@H](O)[C@H]2O)[C@@H]1O
cell viability (DLD1 [1]): 1.01 ± 0.047 | cell viability (HCT116): 1.05 ± 0.014 | cell viability (SW480 [2]): 1 ± 0.025 | TCF/Wnt firefly luciferase reporter signal (DLD1 [3]): 0.9905 ± 0.0078 | TCF/Wnt firefly luciferase reporter signal (SW480 [4]): 0.989 ± 0.073

O=C(O)c1nc2cc(Cl)c(Cl)cc2nc1O
cell viability (DLD1 [1]): 0.95 ± 0.16 | cell viability (HCT116): 0.957 ± 0.046 | cell viability (SW480 [2]): 1.03 ± 0.028 | TCF/Wnt firefly luciferase reporter signal (DLD1 [3]): 0.831 ± 0.0014 | TCF/Wnt firefly luciferase reporter signal (SW480 [4]): 0.951 ± 0.098

COc1ccc2cc1Oc1ccc(cc1)C[C@H]1c3cc(c(OC)cc3CCN1C)Oc1c(OC)c(OC)cc3c1[C@H](C2)N(C)CC3
cell viability (DLD1 [1]): 1.04 ± 0.13 | cell viability (HCT116): 0.897 ± 0.15 | cell viability (SW480 [2]): 1.215 ± 0.0071 | TCF/Wnt firefly luciferase reporter signal (DLD1 [3]): 0.948 ± 0.025 | TCF/Wnt firefly luciferase reporter signal (SW480 [4]): 0.889 ± 0.071

C/C=C1\[C@H]2C=C(C)C[C@]1(N)c1ccc(=O)[nH]c1C2
cell viability (DLD1 [1]): 0.965 ± 0.064 | cell viability (HCT116): 0.952 ± 0.016 | cell viability (SW480 [2]): 1.02 ± 0.014 | TCF/Wnt firefly luciferase reporter signal (DLD1 [3]): 1.1 ± 0.17 | TCF/Wnt firefly luciferase reporter signal (SW480 [4]): 1 ± 0.16

NC(=O)NC1NC(=O)NC1=O (stereo not given)
cell viability (DLD1 [1]): 1.03 ± 0.014 | cell viability (HCT116): 1.09 ± 0.057 | cell viability (SW480 [2]): 1.01 ± 0.03 | TCF/Wnt firefly luciferase reporter signal (DLD1 [3]): 1.02 ± 0.15 | TCF/Wnt firefly luciferase reporter signal (SW480 [4]): 1.055 ± 0.0071

C[C@@H]1Cc2cc(O)cc(O)c2C(=O)O1 [6-Hydroxymellein]
cell viability (DLD1 [1]): 0.98 ± 0.0071 | cell viability (HCT116): 0.987 ± 0.018 | cell viability (SW480 [2]): 1.015 ± 0.0071 | TCF/Wnt firefly luciferase reporter signal (DLD1 [3]): 0.927 ± 0.1 | TCF/Wnt firefly luciferase reporter signal (SW480 [4]): 0.974 ± 0.037

O=c1cc(-c2cc(O)c(O)c(O)c2)oc2cc(O)cc(O)c12
cell viability (DLD1 [1]): 1.02 ± 0.014 | cell viability (HCT116): 1.06 ± 0.057 | cell viability (SW480 [2]): 0.943 ± 0.031 | TCF/Wnt firefly luciferase reporter signal (DLD1 [3]): 1 ± 0.057 | TCF/Wnt firefly luciferase reporter signal (SW480 [4]): 0.952 ± 0.059

Oc1ccc([C@H]2Oc3cc(O)cc(O)c3C[C@H]2O)cc1
cell viability (DLD1 [1]): 1.045 ± 0.0071 | cell viability (HCT116): 1.01 ± 0.14 | cell viability (SW480 [2]): 0.974 ± 0.021 | TCF/Wnt firefly luciferase reporter signal (DLD1 [3]): 1.01 ± 0.12 | TCF/Wnt firefly luciferase reporter signal (SW480 [4]): 1.01 ± 0.07

CC(=O)Nc1ccccc1
cell viability (DLD1 [1]): 0.977 ± 0.02 | cell viability (HCT116): 0.97 ± 0.043 | cell viability (SW480 [2]): 0.966 ± 0.0042 | TCF/Wnt firefly luciferase reporter signal (DLD1 [3]): 1.05 ± 0.11 | TCF/Wnt firefly luciferase reporter signal (SW480 [4]): 0.975 ± 0.028

C1CNCCN1
cell viability (DLD1 [1]): 1.004 ± 0.0092 | cell viability (HCT116): 0.96 ± 0.071 | cell viability (SW480 [2]): 0.987 ± 0.018 | TCF/Wnt firefly luciferase reporter signal (DLD1 [3]): 1.25 ± 0.021 | TCF/Wnt firefly luciferase reporter signal (SW480 [4]): 1.05 ± 0.042

CC1(C)S[C@@H]2[C@H](NC(=O)[C@H](NC(=O)N3CCNC3=O)c3ccccc3)C(=O)N2[C@H]1C(=O)O
cell viability (DLD1 [1]): 1.07 ± 0.014 | cell viability (HCT116): 0.988 ± 0.0042 | cell viability (SW480 [2]): 0.956 ± 0.046 | TCF/Wnt firefly luciferase reporter signal (DLD1 [3]): 0.903 ± 0.0099 | TCF/Wnt firefly luciferase reporter signal (SW480 [4]): 0.919 ± 0.053

COc1cc2nc(N3CCN(C(=O)c4ccco4)CC3)nc(N)c2cc1OC
cell viability (DLD1 [1]): 1.01 ± 0.097 | cell viability (HCT116): 1.02 ± 0.036 | cell viability (SW480 [2]): 1.01 ± 0.018 | TCF/Wnt firefly luciferase reporter signal (DLD1 [3]): 1.11 ± 0.014 | TCF/Wnt firefly luciferase reporter signal (SW480 [4]): 1.09 ± 0.028

CCCCN1CCCCC1C(=O)Nc1c(C)cccc1C (stereo not given)
cell viability (DLD1 [1]): 1.02 ± 0.055 | cell viability (HCT116): 0.949 ± 0.071 | cell viability (SW480 [2]): 1.06 ± 0.042 | TCF/Wnt firefly luciferase reporter signal (DLD1 [3]): 0.901 ± 0.081 | TCF/Wnt firefly luciferase reporter signal (SW480 [4]): 0.887 ± 0.047

Cc1cc2nc3c(=O)[nH]c(=O)nc-3n(C[C@H](O)[C@H](O)[C@H](O)CO)c2cc1C
cell viability (DLD1 [1]): 0.984 ± 0.052 | cell viability (HCT116): 0.919 ± 0.051 | cell viability (SW480 [2]): 0.974 ± 0.016 | TCF/Wnt firefly luciferase reporter signal (DLD1 [3]): 1.07 ± 0.035 | TCF/Wnt firefly luciferase reporter signal (SW480 [4]): 0.907 ± 0.021

CN(C)CCc1c[nH]c2ccc(Cn3cncn3)cc12
cell viability (DLD1 [1]): 0.968 ± 0.011 | cell viability (HCT116): 1.09 ± 0.064 | cell viability (SW480 [2]): 1.03 ± 0.042 | TCF/Wnt firefly luciferase reporter signal (DLD1 [3]): 1.09 ± 0.2 | TCF/Wnt firefly luciferase reporter signal (SW480 [4]): 1.07 ± 0.099

From the supplement of paper PMC6522484
